# Active and inactive are the calls of the source. How the source made its calls: active means hit-call score of the fitted dose curve at least 0.9, where 1 is the maximum; inactive means score below 0.9.
# Legend:
# [1] = APR_HepG2_CellLoss_72hr: Apredica 72-hour HepG2 Assay for Cell Loss (AID 2282915); details: high-content imaging
# How it was run: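 HepG2 cells exposed 72 h to compound at 0.39–200 uM (10 concentrations, duplicate) in 0.5% DMSO. Fixed with 3.7% formaldehyde and Hoechst 33342-stained. Imaged at 20x; nuclear count gives cell number, fitted bidirectionally versus DMSO.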
# [2] = APR_HepG2_P-H2AX_72hr: Apredica 72-hour HepG2 Assay for H2AX Phosphorylation (AID 2282916); details: imaging, actives raise or lower the signal;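 further: phospho-histone H2A.x immunostain intensity per cell marking DNA damage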
# How it was run: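 HepG2 cells treated 72 h at 0.39–200 uM, 0.5% DMSO final, duplicates. Formaldehyde-fixed, Triton-permeabilised, immunostained for phospho-H2A.x with Hoechst; fluorescence imaged at 20x, bidirectional fit versus DMSO.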
# [3] = APR_HepG2_MitoMembPot_72hr: Apredica 72-hour HepG2 Assay for Mitochondrial Membrane Potential (AID 2282917); details: imaging, actives raise or lower the signal
# How it was run: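 HepG2 cells dosed 72 hr with compound at 0.39–200 uM in duplicate, 0.5% v/v DMSO final. Mitochondria stained with 250 nM MitoTracker Red CMXRos for 30 min before formaldehyde fixation, imaged by high-content fluorescence; bidirectional fit versus DMSO.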
# [4] = APR_HepG2_MitoticArrest_72hr: Apredica 72-hour HepG2 Assay for Mitotic Arrest (AID 2282918); details: high-content imaging, actives raise or lower the signal
# How it was run: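 Mitotic arrest in HepG2 is scored from phospho-histone H3 staining after 72 hr dosing across 0.39–200 uM, with DMSO at 0.5% v/v. Nuclei are identified by Hoechst 33342 and fluorescence intensity is quantified per cell.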
# [5] = APR_HepG2_MicrotubuleCSK_72hr: Apredica 72-hour HepG2 Assay for Microtubule CSK Stabilty (AID 2282919); details: HepG2 microtubule cytoskeleton, high-content imaging, actives raise or lower the signal
# How it was run: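 HepG2 cells were exposed 72 hr to compound at 0.39–200 uM in duplicate (0.5% DMSO final), then fixed and permeabilized. Alpha-tubulin immunofluorescence was imaged by high-content microscopy, with bidirectional fitting against DMSO and taxol as positive control.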
# [6] = APR_HepG2_P-H2AX_24hr: Apredica 24-hour HepG2 Assay for H2AX Phosphorylation (AID 2282920); details: high-content imaging, actives raise or lower the signal
# How it was run: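 Signal comes from a FITC-labeled secondary detecting phospho-histone H2A.x in fixed HepG2 cells, quantified by automated imaging at 20x. Dosing ran 24 hr across 0.39–200 uM with 0.5% v/v DMSO.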
# [7] = APR_HepG2_StressKinase_72hr: Apredica 72-hour HepG2 Assay for Stress Kinase (AID 2282921); details: HepG2 stress kinase (phospho-c-Jun) imaging, actives raise or lower the signal
# How it was run: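 HepG2 cells treated 72 hr with 0.39–200 uM compound, 0.5% v/v DMSO, duplicate wells. After formaldehyde fixation and Triton permeabilization, stained with anti-phospho-c-Jun (1:500) and Cy3 secondary, imaged at 20x. Fitted in both directions against DMSO.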
# [8] = APR_HepG2_StressKinase_24hr: Apredica 24-hour HepG2 Assay for Stress Kinase (AID 2282922); details: HepG2 stress kinase (phospho-c-Jun) imaging, actives raise or lower the signal
# How it was run: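 HepG2 cells exposed 24 h to 0.39–200 uM compound in duplicate (0.5% v/v DMSO final). Cells fixed in 3.7% formaldehyde, permeabilized and immunostained for phospho-c-Jun; read by high-content fluorescence imaging, fitted bidirectionally against DMSO.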
# [9] = APR_HepG2_p53Act_72hr: Apredica 72-hour HepG2 Assay for p53 Activation (AID 2282923); details: high-content imaging, actives raise or lower the signal;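 further: average cellular p53 protein immunofluorescence intensity in HepG2 cells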
# How it was run: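 HepG2 cells exposed 72 h to 0.39–200 uM in 0.5% DMSO, duplicates. Fixed, permeabilized cells immunostained for p53 (Cy5) with Hoechst; imaged at 20x, fluorescence analyzed bidirectionally against DMSO.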
# [10] = APR_HepG2_NuclearSize_72hr: Apredica 72-hour HepG2 Assay for Nuclear Size (AID 2282925); details: high-content imaging, actives raise or lower the signal
# How it was run: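 HepG2 cells dosed 72 h at 0.39–200 uM (10 concentrations, duplicate) in 0.5% v/v DMSO final. Fixed, Hoechst 33342-stained nuclei imaged; nuclear diameter measured by automated image analysis. Bidirectional fit versus DMSO.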
# [11] = ATG_CRE_CIS: Attagene CIS-FACTORIAL HepG2 Assay for human cAMP Responsive Element (CRE) binding protein 3 (AID 2282926); details: HepG2 CRE cis-reporter, Attagene multiplexed mRNA; actives raise or lower the signal
# How it was run: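 We dosed HepG2 cells bearing multiple cis-promoter reporter units for 24 h and measured reporter mRNA by RT-PCR with capillary electrophoresis detection. Bidirectional concentration-response fitting used DMSO as negative control.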
# [12] = target: CCAAT/enhancer-binding protein beta (Homo sapiens) (UniProt P17676); experiment: ATG_C_EBP_CIS: Attagene CIS-FACTORIAL HepG2 Assay for human CCAAT/Enhancer Binding Protein (C/EBP) beta (AID 2282927); details: HepG2 Attagene cis-factorial transcription factor reporter; actives raise or lower the signal
# CCAAT/enhancer-binding protein beta (Homo sapiens), sequence (P17676 whole entry, looked up): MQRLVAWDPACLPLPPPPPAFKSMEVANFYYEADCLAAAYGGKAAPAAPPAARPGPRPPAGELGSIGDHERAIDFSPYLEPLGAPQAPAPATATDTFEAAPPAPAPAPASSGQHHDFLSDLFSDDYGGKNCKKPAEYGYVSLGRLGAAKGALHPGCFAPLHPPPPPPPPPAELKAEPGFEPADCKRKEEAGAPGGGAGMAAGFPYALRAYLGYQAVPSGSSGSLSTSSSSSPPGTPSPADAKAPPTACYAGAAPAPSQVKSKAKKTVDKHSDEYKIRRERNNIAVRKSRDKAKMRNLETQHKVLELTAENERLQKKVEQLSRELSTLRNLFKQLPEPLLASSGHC
# How it was run: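 HepG2 transiently transfected with multiplexed reporter units under cis-regulatory promoters reporting endogenous C/EBPb activity. After 24 h exposure, reporter mRNA assayed by RT-PCR, fluorescent labelling, HpaI digestion and capillary electrophoresis; bidirectional fitting versus DMSO.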
# [13] = ATG_CMV_CIS: Attagene CIS-FACTORIAL HepG2 Assay for human CMV (Internal Marker) (AID 2282928); details: HepG2 CMV promoter reporter, transcription factor profiling; actives raise or lower the signal;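 further: endpoint acts as a background internal control marker rather than a target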
# How it was run: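 HepG2 cells transiently transfected with multiple cis-regulated reporter units; 24 h compound exposure. Reporter mRNA quantified by RT-PCR, 6-FAM primer-extension labeling, HpaI digestion and capillary electrophoresis; bidirectional fitting against DMSO baseline.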
# [14] = ATG_DR4_LXR_CIS: Attagene CIS-FACTORIAL HepG2 Assay for human Liver X Receptor (LXR), DR4 submotif (AID 2282929); details: HepG2 Attagene DR4 cis-reporter, mRNA transcription; actives raise or lower the signal
# How it was run: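 The endpoint is DR4-element-driven reporter transcripts after 24 h chemical exposure of transfected HepG2 cells. These were measured via RT-PCR and capillary electrophoresis, and gain or loss of signal was fitted relative to DMSO controls.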
# [15] = target: Aryl hydrocarbon receptor (Homo sapiens) (UniProt P35869); experiment: ATG_Ahr_CIS: Attagene CIS-FACTORIAL HepG2 Assay for human Aryl Hydrocarbon Receptor (Ahr) (AID 2282930); details: HepG2 AhR cis-factorial reporter transcription; actives raise or lower the signal
# Aryl hydrocarbon receptor (Homo sapiens), sequence (P35869 whole entry, looked up): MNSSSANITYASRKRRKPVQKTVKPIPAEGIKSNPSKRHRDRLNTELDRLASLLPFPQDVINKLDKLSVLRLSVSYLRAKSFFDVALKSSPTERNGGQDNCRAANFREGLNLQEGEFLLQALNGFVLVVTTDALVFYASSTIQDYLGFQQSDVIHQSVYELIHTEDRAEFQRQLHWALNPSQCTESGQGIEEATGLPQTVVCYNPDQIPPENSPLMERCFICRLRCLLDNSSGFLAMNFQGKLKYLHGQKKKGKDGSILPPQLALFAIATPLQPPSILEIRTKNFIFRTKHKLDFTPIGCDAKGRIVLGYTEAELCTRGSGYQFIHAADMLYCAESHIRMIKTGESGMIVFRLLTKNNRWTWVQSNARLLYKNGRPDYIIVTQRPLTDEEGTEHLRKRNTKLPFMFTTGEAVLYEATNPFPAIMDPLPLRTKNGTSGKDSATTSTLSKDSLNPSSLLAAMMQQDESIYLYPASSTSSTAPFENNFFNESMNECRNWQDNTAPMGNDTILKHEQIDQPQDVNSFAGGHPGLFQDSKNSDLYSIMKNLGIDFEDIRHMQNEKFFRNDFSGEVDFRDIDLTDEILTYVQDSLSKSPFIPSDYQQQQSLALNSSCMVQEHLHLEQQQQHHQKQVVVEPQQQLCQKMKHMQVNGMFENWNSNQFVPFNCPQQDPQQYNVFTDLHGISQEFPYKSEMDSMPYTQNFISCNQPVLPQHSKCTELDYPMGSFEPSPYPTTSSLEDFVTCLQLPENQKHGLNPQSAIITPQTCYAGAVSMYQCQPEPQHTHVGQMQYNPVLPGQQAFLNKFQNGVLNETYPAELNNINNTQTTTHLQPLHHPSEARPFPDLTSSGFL
# How it was run: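 HepG2 cells transiently transfected with cis-element-driven multiplexed reporter units; endogenous AhR activity read as reporter mRNA 24 h after dosing, via RT-PCR, 6-FAM labelling, HpaI digestion and capillary electrophoresis. Bidirectional fit relative to DMSO.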
# [16] = ATG_AP_1_CIS: Attagene CIS-FACTORIAL HepG2 Assay for human Activator Protein 1 (AP-1) (AID 2282931); details: HepG2 Attagene cis-factorial AP-1 reporter mRNA; actives raise or lower the signal
# How it was run: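 Readout is reporter transcript level from endogenous transcription factor activity, quantified by RT-PCR with fluorescent primer extension and capillary electrophoresis. Transiently transfected HepG2 cells, 24 h exposure. Curves fitted both directions versus DMSO.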
# [17] = ATG_AP_2_CIS: Attagene CIS-FACTORIAL HepG2 Assay for human Activator Protein 2 (AP-2) (AID 2282932); details: HepG2 AP-2 cis-reporter, Attagene transcription factor profiling; actives raise or lower the signal
# How it was run: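 HepG2 cells transiently transfected with cis-element reporter units and exposed for 24 h. Reporter mRNA measured by RT-PCR, FAM labelling, HpaI digestion and capillary electrophoresis. Changes in either direction fitted relative to DMSO.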
# [18] = ATG_BRE_CIS: Attagene CIS-FACTORIAL HepG2 Assay for human Bone Morphogenetic Protein (BMP) Response Element (BRE) (AID 2282933); details: HepG2 BMP response element reporter, Attagene transcription factor profiling; actives raise or lower the signal
# How it was run: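 Gain- or loss-of-signal was derived by bidirectional fitting against DMSO controls. The signal came from reporter mRNA, measured by RT-PCR and capillary electrophoresis, in HepG2 cells transiently carrying multiple reporter units and dosed for 24 h.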
# [19] = target: Retinoic acid receptor alpha (Homo sapiens) (UniProt P10276); experiment: ATG_DR5_RAR_CIS: Attagene CIS-FACTORIAL HepG2 Assay for human Retinoic Acid Receptor Alpha (RARE), DR5 submotif (AID 2282934); details: HepG2 Attagene cis-factorial RARE DR5 reporter, mRNA; actives raise or lower the signal;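 on AC50: reporter responds to endogenous RAR alpha beta and gamma in HepG2 not RARA alone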
# Retinoic acid receptor alpha (Homo sapiens), sequence (P10276 whole entry, looked up): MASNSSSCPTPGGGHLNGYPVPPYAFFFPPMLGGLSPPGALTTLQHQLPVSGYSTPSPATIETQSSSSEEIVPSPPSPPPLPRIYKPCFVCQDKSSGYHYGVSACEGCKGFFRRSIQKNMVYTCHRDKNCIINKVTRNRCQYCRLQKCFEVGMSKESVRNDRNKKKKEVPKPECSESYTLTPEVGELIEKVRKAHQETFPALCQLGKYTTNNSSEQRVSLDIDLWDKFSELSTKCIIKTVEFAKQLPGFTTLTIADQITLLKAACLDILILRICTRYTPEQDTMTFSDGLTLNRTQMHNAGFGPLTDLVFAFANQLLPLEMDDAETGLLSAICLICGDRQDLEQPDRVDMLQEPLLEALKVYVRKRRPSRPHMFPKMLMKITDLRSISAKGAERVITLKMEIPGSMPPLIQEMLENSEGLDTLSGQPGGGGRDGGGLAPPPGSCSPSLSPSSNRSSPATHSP
# How it was run: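 HepG2 cells transiently transfected with multiplexed reporter units; DR5 cis-element drives reporter through endogenous transcription factors. After 24 h dosing, reporter mRNA quantified by RT-PCR, fluorescent labeling, HpaI digestion and capillary electrophoresis; bidirectional fitting versus DMSO.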
# [20] = APR_HepG2_MitoMass_72hr: Apredica 72-hour HepG2 Assay for Mitochondrial Mass (AID 2282924); details: high-content imaging, actives raise or lower the signal;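 further: MitoTracker Red CMXRos stain intensity per cell imaged as mitochondrial mass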
# How it was run: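 HepG2 cells dosed 72 hr at 0.39–200 uM (0.5% DMSO), in duplicate. MitoTracker Red CMXRos 250 nM loaded 30 min before formaldehyde fixation; high-content fluorescence imaging, bidirectional fit versus DMSO.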
compound,measurement,setting,value
COc1cc(CCC(=O)CC(=O)CCc2ccc(O)c(OC)c2)ccc1O,outcome,[1],inactive
same,AC50,[2],96.6 µM (active)
same,outcome,[3],inactive
same,AC50,[4],166 µM (active)
same,outcome,[5],inactive
same,outcome,[6],inactive
same,outcome,[7],inactive
same,outcome,[8],inactive
same,AC50,[9],145 µM (active)
same,outcome,[10],inactive
same,outcome,[11],inactive
same,outcome,[12],inactive
same,outcome,[13],inactive
same,outcome,[14],inactive
same,outcome,[15],inactive
same,outcome,[16],inactive
same,outcome,[17],inactive
same,outcome,[18],inactive
same,outcome,[19],inactive
CCCCC(CC)COC(=O)CCCCC(=O)OCc1ccccc1 (centres undefined),outcome,[1],inactive
same,outcome,[2],inactive
same,outcome,[3],inactive
same,outcome,[4],inactive
same,outcome,[5],inactive
same,outcome,[6],inactive
same,outcome,[7],inactive
same,outcome,[8],inactive
same,outcome,[9],inactive
same,outcome,[20],inactive
same,outcome,[11],inactive
same,outcome,[12],inactive
same,outcome,[14],inactive
same,outcome,[15],inactive
same,outcome,[16],inactive
same,outcome,[17],inactive
same,outcome,[18],inactive
same,outcome,[19],inactive
CC(=O)NC1(c2cccc(F)c2)CCN(CC[C@@]2(c3ccc(Cl)c(Cl)c3)CN(c3ccccc3)C(=O)CO2)CC1,AC50,[1],21.3 µM (active)
same,AC50,[2],21.8 µM (active)
same,outcome,[3],inactive
same,AC50,[4],14.8 µM (active)
same,AC50,[5],37.7 µM (active)
same,AC50,[6],39.3 µM (active)
same,AC50,[7],24 µM (active)
same,outcome,[8],inactive
same,AC50,[9],18.7 µM (active)
same,outcome,[10],inactive
same,AC50,[11],46.6 µM (active)
same,AC50,[12],54.7 µM (active)
same,AC50,[13],45.2 µM (active)
same,AC50,[14],37.2 µM (active)
same,outcome,[15],inactive
same,AC50,[16],14.5 µM (active)
same,outcome,[17],inactive
same,AC50,[18],61.8 µM (active)
same,AC50,[19],62 µM (active)
CC(O)CO (centres undefined),outcome,[1],inactive
same,outcome,[2],inactive
same,outcome,[3],inactive
same,outcome,[4],inactive
same,outcome,[5],inactive
same,outcome,[6],inactive
same,outcome,[7],inactive
same,outcome,[8],inactive
same,outcome,[9],inactive
same,outcome,[20],inactive
same,outcome,[11],inactive
same,outcome,[12],inactive
same,outcome,[13],inactive
same,outcome,[14],inactive
same,outcome,[15],inactive
same,outcome,[16],inactive
same,outcome,[17],inactive
same,outcome,[18],inactive
same,outcome,[19],inactive
CN1CCN(c2ccccc2/C=C2\SCCN(c3ccc(Cl)c(Cl)c3)C2=O)CC1,AC50,[1],12.4 µM (active)
same,outcome,[2],inactive
same,outcome,[3],inactive
same,AC50,[4],4.25 µM (active)
same,AC50,[5],23.5 µM (active)
same,AC50,[6],32.7 µM (active)
same,AC50,[7],19.4 µM (active)
same,outcome,[8],inactive
same,outcome,[9],inactive
same,AC50,[20],109 µM (active)
same,AC50,[10],5.01 µM (active)
same,outcome,[11],inactive
same,outcome,[12],inactive
same,outcome,[13],inactive
same,outcome,[14],inactive
same,outcome,[15],inactive
same,outcome,[16],inactive
same,outcome,[17],inactive
same,outcome,[18],inactive
same,outcome,[19],inactive
COc1ccc([N+](=O)[O-])cc1N,outcome,[1],inactive
same,outcome,[2],inactive
same,outcome,[3],inactive
same,outcome,[4],inactive
same,outcome,[5],inactive
same,outcome,[6],inactive
same,outcome,[7],inactive
same,outcome,[8],inactive
same,outcome,[9],inactive
same,outcome,[20],inactive
same,outcome,[11],inactive
same,outcome,[12],inactive
same,outcome,[13],inactive
same,outcome,[14],inactive
same,outcome,[15],inactive
same,outcome,[16],inactive
same,outcome,[17],inactive
same,outcome,[18],inactive
same,outcome,[19],inactive
